Assay results: PubChem BioAssay AID576 (NMMLSC, 2007)
In all, about 24,000 compounds went through this assay and about 150 (0.62%) were called active.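 Rule for the calls: active = fluorescence ratio above 2.44, which is 1 plus 3 SD of all ratios; inconclusive = signal too bright to measure linearly, ratio around 10 or more; inactive = fluorescence ratio below 2.44.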 The full list was thinned out, with actives kept by preference.

Experiment: intrinsic compound fluorescence with Jurkat cells – cell-based, flow cytometry, artefact control for VLA-4 allosteric ligand project, primary screen (AID 576);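 note: green fluorescence of cells measured with 488 nm excitation and 530 nm emission; tested at 10 µM compound in the well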
Conditions: compound autofluorescence, active compounds read high, 1 = vehicle-only cell background

Fluorescence ratio, active:
Fc1ccc2nc(Nc3nc4c(s3)CCCC4)sc2c1 4.43

Fluorescence ratio, inactive:
CC(C)OCCCNC(=O)C1CC(=O)N(C2CCCCCCC2)C1 (stereo unspecified) 0.98, Cn1c(=O)[nH]c(=O)c2c1nc(CN(Cc1ccccc1)Cc1ccccc1)n2CCN1CCOCC1 1.16, COc1ccc(C(CC(=O)O)NC(=O)Cc2ccccc2)cc1 (stereo unspecified) 0.92, N#CC1=C(N)Oc2cc(O)ccc2C1C1CCCCC1 (stereo unspecified) 1.18, COc1ccc(-c2nc(CS(=O)CC(=O)NCc3cccnc3)c(C)o2)cc1OC (stereo unspecified) 0.78, COCCOC(=O)C1=C(C)NC(=O)CC1c1cc2c(cc1Br)OCO2 (stereo unspecified) 0.99, CCOc1ccc(-n2c(SC(C)C(=O)OC)nc3c(c2=O)SCC3)cc1 (stereo unspecified) 1.09, CCC(C)n1[nH]c(=O)c2c(C)cc(C)nc21 (stereo unspecified) 1.05, Cc1ccccc1CSc1nnc(Cn2c(=O)sc3ccccc32)n1C 0.88, CS(=O)(=O)c1ccc2nc(NC(=O)C3C4C=CC(C4)C3C(=O)O)sc2c1 (stereo unspecified) 1.05, O=C(Nc1ccccc1C(=O)N1CCOCC1)C1CCC(=O)N1C1CCCC1 (stereo unspecified) 1.04, Cc1ccc(S(=O)(=O)NCc2cn3ccsc3n2)c(C)c1 1.07, COCCn1c(-c2ccc(OC)c(OC)c2)nc2ccccc21 1.05, CCOC(=O)c1cnc(-n2nc(C)cc2C)nc1Nc1cccc(C(C)=O)c1 1.06, CCN1CCN(c2ncnc3c2oc2nc(C)c4c(c23)CC(C)(C)OC4)CC1 0.92, COc1ccc(-c2cc3ccc(OCc4nn[nH]n4)cc3oc2=O)cc1 1.09, CC(C)C[C@H](NC(=O)[C@@H]1O[C@H]1C(=O)O)C(=O)NCCCCN=C(N)N 0.97, COCCOC(=O)C1=C(C)N=c2s/c(=C\c3cccs3)c(=O)n2C1c1cccs1 (stereo unspecified) 1.11, COc1ccc(CCNS(=O)(=O)c2ccc(C(=O)NCc3ccco3)cc2)cc1OC 1.03, Cn1c(=O)n(C)c2cc(CNc3ccc(N4CCOCC4)c(C(=O)O)c3)ccc21 0.99, Cn1c(=O)cc(SCC(=O)N2CCN(C(=O)c3ccco3)CC2)c2ccccc21 1.12, C=CCNC(=O)CSc1nc2sc(C)c(C)c2c(=O)[nH]1 1.07, CCCCn1c(CN2CCN(CCO)CC2)nc2ccccc21 1.04, Cc1ccc(C)c(N2CCN(C(=O)CCc3nc4ccccc4[nH]3)CC2)c1 1.04, COCc1[nH]nc2c1C(C1C=CCCC1)C(C#N)=C(N)O2 (stereo unspecified) 1.09, O=c1[nH][nH]c(=O)c2cc(N3CCCC3)ccc12 1.01, CC(C)C(=O)Nc1c(C(=O)c2ccc(F)cc2)oc2ccccc12 0.99, CC(=O)c1c(C)[nH]c(C(=O)NCCCN2CCCC2)c1C 0.97, COCCn1c(=O)[nH]c2cc(C(=O)NCc3cccnc3)ccc2c1=O 1.03, CCN(CC)CCCNC(=O)c1cc(-c2cccc(Cl)c2)on1 1.16, Cc1cc(N2C(=O)c3ccc(C(=O)NCc4ccccc4)cc3C2=O)no1 1.09, COc1ccc(C2/C(=C(/O)c3ccccc3)C(=O)C(=O)N2c2ncccn2)cc1OC (stereo unspecified) 0.98, Cc1ccc(S(=O)(=O)NCc2csc(C)n2)c(C)c1 0.95, CCn1cc(C(=O)NC2CCCCCC2)c(=O)c2cc(S(=O)(=O)N3CCCCC3)ccc21 1.18, CC(=O)Nc1ccc(S(=O)(=O)Nc2nc3n(n2)C(c2ccccc2)CC(=O)N3)cc1 (stereo unspecified) 1.06, COC(=O)C(C)Sc1nc2c(c(=O)n(C)c(=O)n2C)n1Cc1cccc(C)c1 (stereo unspecified) 1.09, O=C(O)CSCNC(=O)CC12CC3CC(CC(C3)C1)C2 0.77, Cc1occc1C(=O)Nc1nnc(C2CCCCC2)s1 0.94, CC(Sc1sc(=S)sc1SC(C)C(=O)O)C(=O)O (stereo unspecified) 0.93, CC(=O)c1c(N2CCOCC2)nc(=S)n(Cc2ccccc2)c1C 1.3
